Source: PubChem BioAssay
The source made the active and inactive calls.

System: Wnt5a (protein binding on small-molecule microarray)
Assay: Wnt5a binders on small-molecule microarray, primary screen, biophysical, 635/667 nm fluorescence (AID 1142);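 further: fluorescence read at 667 nm with signal to noise per printed feature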
Settings: 635 nm fluorescence, higher = more signal

SMILES | composite z-score
CCCC1(C(=O)OC)C=C2C(=C(C(C)C)C(=O)C2C)CN1 (centres undefined) | -0.0597
CCCCCCc1nc(Cc2cc(OC)c(OC)c(OC)c2)c(C)c2c1[Si](C(C)C)(C(C)C)OC2 | 0.0854
COc1c(C)cc(-c2nc(-c3ccccc3)c3c(c2C)CO[Si]3(C(C)C)C(C)C)cc1C | 0.302
[N-]=[N+]=Nc1ccccc1C[C@]1(C(=O)N2CCCCC2)N=C(c2ccc(OCCCO)cc2)O[C@H]1c1ccccc1 | 0.982

System: not listed separately
Assay: cell viability in Huh7 cells, primary screen, cytotoxicity control for HCV replication inhibitor project, CellTiter-Glo luminescence, basal, 48 h (AID 1143);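 further: Huh7 hepatoma cells carrying a hepatitis C replication reporter with no stimulus; test concentration not given here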
Settings: Huh7 HCV replicon, higher = more signal, called active from +8 up or from −8 down

SMILES | z-score
COc1cc(Cc2cc3c(c(CCc4ccccc4)n2)[Si](C(C)C)(C(C)C)O[C@H]3c2ccccc2)cc(OC)c1OC | -4.48 (inactive)
C[C@]12C(=O)N(CCO)[C@@H]3C(=O)N(c4ccc(Cl)cc4)CC=CC31O[C@@H]1/C=C\CCCOC(=O)C12 (some centres undefined) | 0.0051 (inactive)
COc1cc2c(cc1O)C(C)N(Cc1sc3ccccc3c1Cl)CC2 (centres undefined) | -0.693 (inactive)
CN1C(=O)C2C=CC(C(O)c3ccc([N+](=O)[O-])cc3)N(Nc3ccccc3)C2C1=O (centres undefined) | 0.349 (inactive)
COC(=O)[C@@]1(Cc2ccc(F)cc2)[C@H]2c3cc(C(=O)N(C)C)n(CCF)c3C[C@H]2CN1C(=O)c1ccccc1 | -1.56 (inactive)
O=C/C=C/c1ccc(-c2ccccc2)cc1 | -2.73 (inactive)
C=C(C(=O)CC[C@@H](OC(=O)c1ccccc1-c1ccccc1C(=O)O)c1ccc(OCCO)cc1)C(C)C | 0.0006 (inactive)
COc1ccc(C#Cc2ccc3c(c2)[C@]2(C(=O)N3)[C@H](c3ccccc3OCCO)N3[C@H](c4ccccc4)[C@H](c4ccccc4)OC(=O)[C@H]3[C@@H]2C(=O)NC[C@H](O)c2ccccc2)cc1 | -5.57 (inactive)
O=C1NC(=O)C2C1C=CC(C(O)c1ccc(F)cc1)N2Nc1ccc(Cl)cc1Cl (centres undefined) | -1.79 (inactive)
C[C@@]1([C@@H](NS(=O)(=O)c2cccc3cccnc23)c2ccc(-c3ccccc3)cc2)C[C@H]1C1CCCCC1 | -2.15 (inactive)
O=C1N(Cc2ccccc2)c2ccccc2C[C@@]12N=C(c1ccc(OCCCO)cc1)O[C@H]2c1ccccc1 | -3.89 (inactive)
COc1ccc(NN2C(C(O)c3ccccc3)C=CC3C(=O)N(C4CCCCC4)C(=O)C32)cc1 (centres undefined) | -2.44 (inactive)
C[C@]1(C(=O)NC2CC2)c2ccccc2C(=O)N(Cc2cc(F)cc(C(F)(F)F)c2)[C@H]1c1ccc(CO)cc1 | -2.15 (inactive)
O=C(CS)NCCCCCCNC(=O)[C@H]1C[C@H]2C(=O)NCC(=O)N2[C@H]1c1cccc(OCCO)c1 | -2.15 (inactive)
COC(=O)[C@@]1(Cc2ccc(OC)cc2)[C@H]2c3cc(C(=O)N(C)C)n(Cc4c(CO)[nH]cc(C)c4=O)c3C[C@H]2CN1C(=O)c1ccccc1 | -0.0137 (inactive)
COCCCNC(=O)[C@@]1(Cc2ccccc2I)c2ccccc2C(=O)N(C2CCCCC2)[C@H]1c1ccc(CO)cc1 | -4.51 (inactive)
COC(=O)[C@@]1(Cc2ccc(OC)cc2)[C@@H]2[C@@H](CC(=O)[C@H]2CC(=O)C(=O)N(C)C)CN1C(=O)c1ccccc1 | -3.89 (inactive)
C=C(C(=O)CC[C@@H](OC(=O)c1ccccc1-c1ccccc1C(=O)O)c1cccc(OCCO)c1)C(C)C | 0.954 (inactive)

SMILES | z-score
CC(C)C[C@@H]1NC(=O)[C@H]2C[C@@H](C(=O)O)[C@@H](c3cccc(OCCO)c3)N2C1=O | -0.513 (inactive)
Cc1ccc(S[C@]2(C(=O)NCc3ccccc3)CC(=O)N(Cc3ccccc3C(F)(F)F)[C@@H]2c2ccc(CO)cc2I)cc1 | -1.5 (inactive)
CC(C)N1CC=CC23O[C@@H]4/C=C\CCCOC(=O)C4[C@H]2C(=O)N(C(C)CO)[C@@H]3C1=O (some centres undefined) | 0.282 (inactive)
COC(=O)Cn1c(C(=O)N(C)C)cc2c1C[C@H]1CN(C(=O)c3ccccc3)[C@@](Cc3ccccc3)(C(=O)OC)[C@@H]21 | -0.273 (inactive)
COc1c(C)cc(-c2cc3c(c(CCc4ccccc4)n2)[Si](C(C)C)(C(C)C)O[C@H]3c2ccccc2)cc1C | -2.84 (inactive)
CCCCCN1CC=CC23O[C@@H]4/C=C\CCCOC(=O)C4[C@H]2C(=O)N(CCCCCO)[C@@H]3C1=O (some centres undefined) | -0.347 (inactive)
C[C@]1(C(=O)NCC(F)(F)F)c2ccccc2C(=O)N(Cc2cc(C(F)(F)F)cc(C(F)(F)F)c2)[C@H]1c1ccc(CO)cc1 | -0.286 (inactive)
COC(=O)C[C@H]1O[C@]2(C(=O)N(C)c3ccccc32)[C@@H](C)[C@@H]1[Si](C)(C)c1ccccc1 | -4.59 (inactive)
COc1ccc([Si](C)(C)[C@H]2[C@H](CC(=O)N3CCC[C@H]3CO)O[C@@]3(C(=O)N(C)c4ccccc43)[C@@H]2C)cc1 | 0.191 (inactive)
COCCOC(=O)N1C(=O)[C@@]2(c3cc(C#CCC(C(=O)OC)C(=O)OC)ccc31)[C@H](C(=O)N1CCc3cc(OC)c(OC)cc3C1)[C@H]1C(=O)O[C@H](c3ccccc3)[C@H](c3ccccc3)N1[C@@H]2c1ccccc1OCCO | -3.46 (inactive)
O=C1C2C=CC(C(O)C(c3ccccc3)c3ccccc3)N(Nc3ccccc3F)C2C(=O)N1c1ccccc1 (centres undefined) | -1.16 (inactive)
CC1C2C(CCCO)=CC(C3C(=O)N(C(N)=O)C(=O)C23)N1Cc1cccc(OC(F)(F)F)c1 (centres undefined) | 0.897 (inactive)
CN(C)CCCC[C@@H]1NC(=O)[C@H]2C[C@@H](C(=O)NCCCCCCNC(=O)CS)[C@@H](c3cccc(OCCO)c3)N2C1=O | 1.17 (inactive)
CCCC1(C(=O)OC)C=C2C(=C(C(C)C)C(=O)C2C)CN1 (centres undefined) | -0.349 (inactive)
CCCCCCc1nc(Cc2cc(OC)c(OC)c(OC)c2)c(C)c2c1[Si](C(C)C)(C(C)C)OC2 | -3.36 (inactive)
COc1c(C)cc(-c2nc(-c3ccccc3)c3c(c2C)CO[Si]3(C(C)C)C(C)C)cc1C | -0.59 (inactive)
[N-]=[N+]=Nc1ccccc1C[C@]1(C(=O)N2CCCCC2)N=C(c2ccc(OCCCO)cc2)O[C@H]1c1ccccc1 | -4.56 (inactive)
